According to ChEMBL document CHEMBL1157539, “Thousands of chemical starting points for antimalarial lead identification” (Nature, 2010):

Experiments:
Type in all cases: functional
Plasmodium falciparum [1] = test: GSK_TCMDC: Inhibition of Plasmodium falciparum 3D7 in whole red blood cells, using parasite LDH activity as an index of growth. Test compounds present at 2uM
Plasmodium falciparum [2] = test: GSK_TCMDC: Inhibition of Plasmodium falciparum Dd2 in whole red blood cells, using parasite LDH activity as an index of growth. Test compounds present at 2uM
HepG2 = test: GSK_TCMDC: Percent inhibition of human HepG2 cell line. Test compounds present at 10uM.

Row | SMILES | Inhibition (Plasmodium falciparum [1]) [%] | Inhibition (Plasmodium falciparum [2]) [%] | Inhibition (HepG2) [%]
1 | NC1=NC(c2ccccc2)(c2ccccc2)C(=O)N1Cc1ccc(-c2cccnc2)cc1.O=CO | 99 | 94 | 15
2 | Cc1cc2c(NC(=O)NC3CCN(CCc4ccccc4Cl)CC3)cccc2cn1.Cl | 100 | 46 | 13
3 | CS(=O)(=O)c1ccc(CCNCc2ccc(-c3ccc(CN(C(=O)c4cccc(C#N)c4)C4CCN(Cc5ccccc5)CC4)cc3)nc2)cc1.O=C(O)C(F)(F)F | 96 | 56 | 20
4 | Cc1[nH]c(C)c(-c2ccc(OCc3cc(C(F)(F)F)cc(C(F)(F)F)c3)nc2)c(=O)c1Cl | 98 | 96 | 19
5 | COc1ccc(Cl)cc1NC(=O)Nc1ccc2c(c1)CCN(C1CCC1)CC2.Cl | 98 | 19 | 38
6 | Cc1[nH]c(C)c(-c2ccc(-c3ccc(C(F)F)cc3)nc2)c(=O)c1Cl | 97 | 96 | 0
7 | CCCC1N=C(N)N=C(N)N1c1ccc(Cl)cc1.Cl (stereo not drawn) | 96 | 0 | 14
8 | CC(Cc1ccc(NC(=O)c2ccc(CNCCCCc3ccccc3)cc2)cc1)NCCc1cccc(Cl)c1.Cl (stereo not drawn) | 100 | 96 | 100
9 | CCN(CC)S(=O)(=O)c1ccc(C(=O)Oc2ccccc2N(Cc2ccc(OC)cc2)C2=NS(=O)(=O)c3ccccc32)cc1 | 98 | 63 | 0
10 | Br.Oc1ccc(CCNCCCCCCNCCc2ccc(Br)cc2)cc1O | 99 | 5 | 2
11 | Br.COc1ccc2c(c1)CCCC2C(C)NCC(O)c1cccc(C(F)(F)F)c1 (stereo not drawn) | 99 | 99 | 3
